Bioassay records from PubChem.
Most compounds without a hit are left out; they make up all but 3.2% or so of the library.
Kir21 inh: inhibitors of mouse Kir2.1 inward-rectifier potassium channel. P35561. HEK293-Kir2.1, FluxOR thallium flux fluorescence; hits give low values. B-score at 10 µM. 310,000 tested, 0.85% active;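 active = fluorescence ratio B-score at or below minus 3 SD of library scores, with starting-brightness B-score within 2 SD, cut at about -4.2 in these data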;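 also: channel flux triggered by added potassium and thallium sulfate stimulus; B-score of peak minus minimum fluorescence over baseline after thallium stimulus; more negative B-score means stronger Kir2.1 block with less thallium influx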
TMEM16A act: mouse TMEM16A channel activation, primary screen; Q8BHY3; HEK293 TMEM16A/YFP-H148Q/I152L, iodide quench fluorescence; hits give low values; B-score at 10 µM; 340,000 tested, 0.3% active; AID 623877;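 active = fluorescence-ratio B-score plate-corrected deviation score at least 3 library SD below zero, with starting fluorescence score within 5 deviations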;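 also: channel opened by trigger with iodide after compound preincubation; score built on the fluorescence ratio of max minus min over baseline; more negative score means more quench and so TMEM16A activation or potentiation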
Rce1 inh: yeast Ras-converting enzyme inhibition; 290,000 tested, 0.27% active; yeast membranes, quenched prenylated peptide cleavage fluorescence; calls only; Q03530;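 active = fall in fluorescence gain of 50% or more versus controls, with final raw signal at or below 3038400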;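 also: plate controls were neutral control wells for no effect and wells lacking membranes for full effect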
Target sequence (Q03530 whole entry, looked up): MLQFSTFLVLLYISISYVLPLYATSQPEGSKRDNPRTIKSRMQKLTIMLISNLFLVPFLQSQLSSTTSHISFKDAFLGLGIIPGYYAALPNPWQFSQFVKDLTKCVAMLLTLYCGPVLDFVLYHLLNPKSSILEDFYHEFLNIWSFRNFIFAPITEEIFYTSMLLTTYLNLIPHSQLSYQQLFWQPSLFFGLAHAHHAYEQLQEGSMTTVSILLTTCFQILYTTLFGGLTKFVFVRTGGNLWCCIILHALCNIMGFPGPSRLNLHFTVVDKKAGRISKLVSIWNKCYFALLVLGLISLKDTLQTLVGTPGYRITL
CHT inh: human CHT choline transport inhibition. Q9GZV3. CHT-expressing cells, membrane potential dye, choline response; hits give low values. B-score at 10 µM. 310,000 tested, 0.86% active;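 active = B-score over 3 SD under the library average, and starting fluorescence ratio not unusually high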;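 also: choline stimulus applied at its EC90 after an EC20 pre-addition; B-score computed on integrated fluorescence ratio after choline addition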
TMEM16A inh: mouse TMEM16A channel inhibition, primary screen; AID 588511; HEK293 TMEM16A/YFP iodide influx fluorescence, ionomycin; 310,000 tested, 1.2% active; normalized B-score (activity score, 25-100; higher = stronger inhibition) at 10 µM;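 active = ratio plate-corrected score three or more library SD toward inhibition, starting fluorescence score within five deviations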;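 also: score derived from kinetic fluorescence span divided by baseline fluorescence per well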
CHT PAM: allosteric activators of human choline transporter CHT | 310,000 tested, 0.49% active | B-score at 10 µM | AID 488977 | CHT-expressing cells, membrane potential dye, choline EC20; hits give high values; LV-AA mutant CHT in HEK293 cells | Q9GZV3;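 active = initial fluorescence not abnormally high and integrated response B-score, plate-corrected, over 3 SD above library mean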
CHT inh conf: confirmation of human choline transporter CHT inhibitors | shares compounds with CHT inh | CHT-expressing cells, choline membrane potential dye; LV-to-AA substituted CHT, HEK293 cells | CHT activity remaining % of control (hits give low values), % at 10 µM | 2,400 tested, 70% active;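 active = choline transporter activity left, mean of duplicates at 10 µM, below buffer-only control mean minus 3 SD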;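 also: depolarization triggered by choline at its EC90 following an EC20 pre-addition; 0% = hemicholinium-3 full block and 100% = buffer-only control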
HEK293 CHT ctr: activity in parental HEK293 cells lacking CHT. membrane potential ratio readout (active if shifted either direction beyond buffer ±3SD; no single direction) at 10 µM. 2,400 tested, 4% active. shares compounds with CHT inh. membrane potential dye, choline response; active = decrease or increase beyond buffer ±3SD;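 also: parental cells lack the transporter so any hit is non-specific; ratio is peak minus trough fluorescence over baseline after EC90 choline challenge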
The depositor's hits bear a star; i = inactive; . = no result shown.

SMILES | Kir21 inh | TMEM16A act | Rce1 inh | CHT inh | TMEM16A inh | CHT PAM | CHT inh conf | HEK293 CHT ctr
C/C(=N\Nc1cc(C)nc(-c2ccccc2O)n1)c1ccccc1 | 0.67 | i | i | i | i | i | . | .
COC(=O)c1sc(NC(=O)c2ccc([N+](=O)[O-])o2)c(C#N)c1C | 0.09 | i | i | -7.96* | i | i | 62.2%* | 2.52*
CNC(=O)c1c(C)nn(-c2ccc(F)c(Cl)c2)c1-c1cc(C)on1 | -0.82 | i | i | i | i | i | . | .
O=C(NN1C(=O)/C(=C/c2cccc(O)c2)SC1=S)c1ccccc1O | -0.59 | i | i | -5.23* | i | i | 67.8%* | i
O=C(O/N=C(/c1ccccc1)c1ccncc1)c1ccc(F)cc1 | -0.06 | i | i | -9.69* | i | i | i | i
CC(NC(=O)C1c2ccccc2Oc2ccccc21)C1CCCO1 (stereo not drawn) | 0.04 | i | i | -5.72* | i | i | 67.9%* | i
Cc1ccc(CS(=O)Cc2ccc(C(=O)NC3CCC(C)CC3)o2)cc1 (stereo not drawn) | 0.14 | i | i | -9.79* | i | i | 3.4%* | i
Cc1nnc(Sc2nc3ccccc3o2)c2ccccc12 | -0.55 | i | i | -5.95* | i | i | 27.1%* | i
Cc1cc(C(=O)COC(=O)c2ccc[nH]c2=O)c(C)n1-c1ccccc1F | 0.19 | i | i | i | i | i | . | .
Cc1nc2sc(C(c3ccccc3)N3CCN(C)CC3)c(O)n2n1 (stereo not drawn) | -0.17 | i | i | i | i | i | . | .
Cc1ccccc1NC(=O)NNC(=O)COc1ccc2ccccc2c1 | -0.5 | i | i | i | i | i | . | .
Cc1[nH]n2c(=O)cc(C(C)(C)C)nc2c1-c1ccccc1 | -1.5 | i | i | i | i | i | . | .
CC(C)OP(=O)(OC(C)C)/C(C=O)=N\Nc1ccc([N+](=O)[O-])cc1 | 0.31 | i | i | -8.43* | i | i | i | i
COc1ccc(N(C)S(=O)(=O)c2cccc(C(=O)NC3CCCCC3C)c2)cc1 (stereo not drawn) | -0.27 | i | i | -5.51* | i | i | 59.0%* | i
O=C(Nc1ccc2oc(-c3cccnc3)nc2c1)c1cccnc1 | 1.14 | i | . | i | i | i | . | .
Cc1ccccc1C(=O)N1CCCN(C(=O)c2ccccc2C)CC1 | -0.03 | i | i | -6.81* | i | i | i | i
O=C(CSc1nnc(-c2ccccc2)n1Cc1ccccc1)N1CCCC1 | 0.19 | i | i | i | i | i | . | .
